Results from PubChem BioAssay AID1159580 (chemical genetic matrix, 2015).
Where “and” joins values, the source holds several entries; their conditions need not be identical. Equal values may be shown once. Out of some 5,500 compounds screened, about 2,000 (36%) were called active. About 18% were inconclusive and are not listed. Cut-off read from the data, not from the text of the source: active = normalized growth mostly below about 0.91 (no sharp cut-off); inconclusive = no clear call, values can overlap the other calls; inactive = mostly above about 0.92. Some of the results follow.

Assay: chemical genetic growth profiling, strain panel (AID 1159580);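 note: tested at 20 µM; growth read once vehicle control cultures reached saturation at 30 °C; 1 = growth at the plate median or of vehicle wells; lower values mean less growth of the strain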
Conditions: S. cerevisiae deletion strains, growth OD

Measured: normalized growth

CCCNC(C)C(=O)Nc1ccccc1C (stereo not given)
inactive: locus YAL013W, strain DEP1, hits give low values 1.01 | locus YAL021C, strain ccr4, hits give low values 1.01 | locus YAL026C, strain drs2, hits give low values 1.01 | locus YAL030W, strain snc1, hits give low values 0.995 | locus YAL040C, strain CLN3, hits give low values 1.07 | locus YBL061C, strain skt5, hits give low values 1.01 | locus YBR009C, strain hhf1, hits give low values 1.01 | locus YBR021W, strain FUR4, hits give low values 1.01 | locus YBR023C, strain chs3, hits give low values 1 | locus YBR171W, strain sec66, hits give low values 1.01 | locus YBR229C, strain ROT2, hits give low values 1.01 | locus YBR231C, strain swc5, hits give low values 1.01 | locus YBR279W, strain paf1, hits give low values 1.01 | locus YCL011C, strain gbp2, hits give low values 0.999 | locus YCL016C, strain dcc1, hits give low values 1.01 | locus YCL029C, strain bik1, hits give low values 1 | locus YCL061C, strain MRC1 (second series), hits give low values 1.01 | locus YCL061C, strain MRC1, hits give low values 0.997 | locus YCL069W, strain vba3, hits give low values 1.01 | locus YCR088W, strain abp1, hits give low values 1.01 | locus YDL005C, strain med2, hits give low values 1 | locus YDL035C, strain GPR1, hits give low values 1.01 | locus YDL040C, strain nat1, hits give low values 1.01 | locus YDL074C, strain BRE1, hits give low values 1.02 | locus YDL101C, strain DUN1, hits give low values 1.02 | locus YDL134C, strain PPH21, hits give low values 1.01 | locus YDL185W, strain tfp1, hits give low values 0.997 | locus YDL192W, strain arf1, hits give low values 0.996 | locus YDR001C, strain nth1, hits give low values 1 | locus YDR069C, strain doa4, hits give low values 1.02 | locus YDR101C, strain arx1, hits give low values 1 | locus YDR137W, strain rgp1, hits give low values 1.03 | locus YDR150W, strain NUM1, hits give low values 1.01 | locus YDR159W, strain sac3, hits give low values 1 | locus YDR162C, strain NBP2, hits give low values 1.01 | locus YDR195W, strain ref2 1.01 | locus YDR297W, strain sur2, hits give low values 1 | locus YDR318W, strain mcm21, hits give low values 0.998 | locus YDR334W, strain swr1, hits give low values 0.998 | locus YDR335W, strain msn5, hits give low values 1.01 | locus YDR363W, strain ESC2, hits give low values 1.05 | locus YDR388W, hits give low values 0.99 | locus YDR392W, strain spt3, hits give low values 1.01 | locus YDR502C, strain sam2, hits give low values 0.991 | locus YEL003W, strain gim4, hits give low values 0.998 | locus YEL037C, strain rad23, hits give low values 0.994 | locus YEL061C, strain CIN8 (second series), hits give low values 1.01 | locus YEL061C, strain CIN8, hits give low values 1.01 | locus YER002W, strain NOP16, hits give low values 0.995 | locus YER015W, strain faa2, hits give low values 0.984 | locus YER016W, strain bim1, hits give low values 0.999 | locus YER110C, hits give low values 0.991 | locus YER111C, strain swi4, hits give low values 1 | locus YER155C, strain BEM2 (second series), hits give low values 1.01 | locus YER155C, strain BEM2, hits give low values 1.01 | locus YER167W, strain BCK2, hits give low values 1 | locus YFR010W, strain ubp6, hits give low values 0.992 | locus YGL078C, strain dbp3, hits give low values 0.987 | locus YGL086W, strain mad1, hits give low values 0.993 | locus YGL167C, strain pmr1, hits give low values 1.01 | locus YGL173C, strain kem1, hits give low values 1 | locus YGL227W, strain vid30, hits give low values 1 | locus YGL240W, strain doc1, hits give low values 1.01 | locus YGL248W, strain PDE1, hits give low values 1.02 | locus YGL253W, strain hxk2, hits give low values 1.01 | locus YGR078C, strain PAC10, hits give low values 1 | locus YGR135W, strain pre9, hits give low values 0.957 | locus YGR229C, strain SMI1, hits give low values 0.99 and 1.01 | locus YGR252W, strain gcn5, hits give low values 0.911 | locus YHR013C, strain ard1, hits give low values 1.01 | locus YHR027C, strain rpn1, hits give low values 1.01 | locus YHR030C, strain SLT2, hits give low values 1.01 and 1.04 | locus YHR079C, strain IRE1 (second series), hits give low values 1.01 | locus YHR079C, strain IRE1, hits give low values 1.06 | locus YHR094C, strain hxt1, hits give low values 0.982 | locus YHR129C, strain ARP1, hits give low values 1.01 | locus YHR142W, strain chs7, hits give low values 1 | locus YHR200W, strain rpn10, hits give low values 0.999 | locus YIL066C, strain RNR3, hits give low values 1.02 | locus YIL073C, strain SPO22, hits give low values 0.989 | locus YIL125W, strain kgd1, hits give low values 0.981 | locus YIR030C, strain dcg1, hits give low values 0.994 | locus YJL092W, strain hpr5, hits give low values 1 | locus YJL095W, strain BCK1 (second series), hits give low values 1.01 | locus YJL095W, strain BCK1, hits give low values 1.02 and 1.05 | locus YJL115W, strain asf1, hits give low values 1.01 | locus YJL129C, strain trk1, hits give low values 1.01 | locus YJL134W, strain LCB3, hits give low values 1.01 | locus YJL154C, strain vps35, hits give low values 1 | locus YJL164C, strain tpk1, hits give low values 0.958 | locus YJL166W, strain qcr8, hits give low values 0.999 | locus YJL168C, strain set2, hits give low values 0.991 | locus YJL187C, strain SWE1 (second series), hits give low values 1.02 | locus YJL187C, strain SWE1, hits give low values 0.999 | locus YJR043C, strain POL32, hits give low values 1
